Assay results as given in PubChem BioAssay.
Activity calls are given as the source filed them.

How the values were obtained:
[1] = compounds binding Alexa647 anti-His antibody – biochemical, small-molecule microarray, 635 nm fluorescence, artefact control for SMM control protein annotation, primary screen (AID 1128); settings: higher = more signal;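 note: score merges feature fluorescence with signal-to-noise for each printed compound spot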
[2] = system: Human papillomavirus type 1a E7 protein (residues 1-88); test: HPV1a E7 small-molecule binders, primary screen, biochemical, small-molecule microarray, residues 1-88, 635 nm (AID 1129); settings: small-molecule microarray binding, fluorescence 635 nm; higher = more signal
[3] = molecular target: Focal adhesion kinase 1 (Homo sapiens) (UniProt Q05397); test: PTK2 protein binding on printed compound slides – biochemical, small-molecule microarray, 635/667 nm fluorescence, BSA, DTT, primary screen (AID 1130); settings: 635 nm fluorescence, higher = more signal;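 note: composite of spot emission at 667 nm and signal to noise over triplicate slides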
[4] = system: Fibrinogen (Alexa647-labelled); test: Alexa647-fibrinogen binding to printed small molecules – biochemical, small-molecule microarray, 635/667 nm fluorescence, artefact control for SMM control-protein annotation, profiling panel (AID 1131); settings: fibrinogen-A647 binding fluorescence, higher = more signal;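 note: z-score merges 667 nm fluorescence with per-spot signal-to-noise over triplicate slides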
[5] = molecular target: Follistatin (Homo sapiens) (UniProt P19883); test: FST protein binding to printed compounds – biochemical, small-molecule microarray, 635/667 nm fluorescence, primary screen (AID 1132); settings: 635 nm fluorescence, higher = more signal
[6] = molecular target: Fibroblast growth factor 2 (Homo sapiens) (UniProt P09038); test: basic fibroblast growth factor binding to printed compounds – biochemical, small-molecule microarray, 635/667 nm fluorescence, primary screen (AID 1133); settings: FGF2, fluorescence 635/667, higher = more signal
[7] = JC-1 mitochondrial potential readout, lung cancer cells – cell-based, A549, JC-1 fluorescence, basal, 24 h, 100 nL, profiling panel (AID 1138); settings: higher = more signal;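 note: A549 lung adenocarcinoma cells under basal conditions with no added stimulus; test concentration not given here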
Lefty1 = Lefty1 protein binding to printed compounds – biochemical, small-molecule microarray, 635/667 nm fluorescence, primary screen (AID 1139); settings: fluorescence 635/667, higher = more signal
[8] = system: wheat germ agglutinin (Triticum aestivum), Alexa647-labelled; test: Alexa647-WGA lectin binding to printed small molecules – biochemical, small-molecule microarray, 635/667 nm fluorescence, artefact control for SMM control-protein annotation, profiling panel (AID 1140); settings: WGA-A647 binding, 635 nm fluorescence, higher = more signal;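 note: score merges 667 nm feature emission with signal to noise over triplicate slides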
[9] = molecular target: Luciferin 4-monooxygenase (Photinus pyralis) (UniProt P08659); test: inhibition of purified Photinus pyralis luciferase – biochemical, luminescence, purified enzyme, 2006 set, primary screen (AID 1141); settings: purified firefly luciferase, SteadyGlo luminescence, 30 min; higher = more signal, called active from +8 up or from −8 down;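 note: cell-free assay with purified firefly luciferase at 100 ng per well in PBS; test concentration not given here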
Sequence of Luciferin 4-monooxygenase (Photinus pyralis) (P08659 whole entry, looked up): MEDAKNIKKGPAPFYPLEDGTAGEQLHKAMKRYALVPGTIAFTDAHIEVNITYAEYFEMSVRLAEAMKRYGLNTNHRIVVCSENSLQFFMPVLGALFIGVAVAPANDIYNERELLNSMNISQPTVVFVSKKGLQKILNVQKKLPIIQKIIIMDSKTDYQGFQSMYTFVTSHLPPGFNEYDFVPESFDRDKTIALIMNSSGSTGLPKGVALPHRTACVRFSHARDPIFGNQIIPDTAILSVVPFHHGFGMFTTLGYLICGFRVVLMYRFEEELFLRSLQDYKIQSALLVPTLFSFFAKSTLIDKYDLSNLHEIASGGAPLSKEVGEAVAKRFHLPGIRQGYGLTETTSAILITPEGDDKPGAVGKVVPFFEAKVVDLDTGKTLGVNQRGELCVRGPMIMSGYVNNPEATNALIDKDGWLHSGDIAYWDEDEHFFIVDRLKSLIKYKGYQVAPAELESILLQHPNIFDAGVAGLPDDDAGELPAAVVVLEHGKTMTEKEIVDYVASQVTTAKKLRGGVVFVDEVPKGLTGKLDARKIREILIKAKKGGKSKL

Sequence of Follistatin (Homo sapiens) (P19883 whole entry, looked up): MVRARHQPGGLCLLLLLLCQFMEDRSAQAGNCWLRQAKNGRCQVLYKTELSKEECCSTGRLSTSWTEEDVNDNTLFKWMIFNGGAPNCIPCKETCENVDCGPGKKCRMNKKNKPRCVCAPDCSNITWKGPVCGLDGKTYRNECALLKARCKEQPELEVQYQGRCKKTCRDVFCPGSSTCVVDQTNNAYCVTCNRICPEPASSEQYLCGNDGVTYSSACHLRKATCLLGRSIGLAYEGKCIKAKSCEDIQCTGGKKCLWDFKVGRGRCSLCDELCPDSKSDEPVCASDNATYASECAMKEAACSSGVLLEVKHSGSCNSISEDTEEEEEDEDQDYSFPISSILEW
Sequence of Focal adhesion kinase 1 (Homo sapiens) (Q05397 whole entry, looked up): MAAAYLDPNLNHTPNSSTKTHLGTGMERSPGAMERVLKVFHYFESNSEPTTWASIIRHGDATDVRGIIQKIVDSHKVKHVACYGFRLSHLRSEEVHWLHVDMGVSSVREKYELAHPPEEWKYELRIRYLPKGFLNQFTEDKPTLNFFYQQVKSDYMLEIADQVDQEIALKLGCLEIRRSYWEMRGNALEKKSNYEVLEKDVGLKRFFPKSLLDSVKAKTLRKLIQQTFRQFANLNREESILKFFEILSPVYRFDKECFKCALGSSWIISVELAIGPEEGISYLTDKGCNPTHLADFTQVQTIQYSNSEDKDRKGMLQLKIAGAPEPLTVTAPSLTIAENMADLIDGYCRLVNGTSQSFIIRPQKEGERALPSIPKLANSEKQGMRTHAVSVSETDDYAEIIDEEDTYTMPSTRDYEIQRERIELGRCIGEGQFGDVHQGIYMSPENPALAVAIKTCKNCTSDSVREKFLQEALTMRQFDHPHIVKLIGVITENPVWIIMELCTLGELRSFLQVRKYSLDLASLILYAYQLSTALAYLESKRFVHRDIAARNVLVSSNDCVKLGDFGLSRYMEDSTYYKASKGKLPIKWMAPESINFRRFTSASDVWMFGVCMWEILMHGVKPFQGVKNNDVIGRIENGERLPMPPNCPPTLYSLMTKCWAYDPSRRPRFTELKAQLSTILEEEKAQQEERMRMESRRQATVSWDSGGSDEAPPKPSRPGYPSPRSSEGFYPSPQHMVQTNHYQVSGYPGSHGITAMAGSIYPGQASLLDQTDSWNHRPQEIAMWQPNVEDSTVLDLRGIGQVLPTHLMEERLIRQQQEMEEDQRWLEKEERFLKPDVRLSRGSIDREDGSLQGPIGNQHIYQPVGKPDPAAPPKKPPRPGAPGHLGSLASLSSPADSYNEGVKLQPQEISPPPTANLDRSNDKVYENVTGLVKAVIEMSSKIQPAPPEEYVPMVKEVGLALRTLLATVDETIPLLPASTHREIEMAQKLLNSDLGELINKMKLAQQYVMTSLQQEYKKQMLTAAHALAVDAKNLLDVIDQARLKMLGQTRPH
Sequence of Fibroblast growth factor 2 (Homo sapiens) (P09038 whole entry, looked up): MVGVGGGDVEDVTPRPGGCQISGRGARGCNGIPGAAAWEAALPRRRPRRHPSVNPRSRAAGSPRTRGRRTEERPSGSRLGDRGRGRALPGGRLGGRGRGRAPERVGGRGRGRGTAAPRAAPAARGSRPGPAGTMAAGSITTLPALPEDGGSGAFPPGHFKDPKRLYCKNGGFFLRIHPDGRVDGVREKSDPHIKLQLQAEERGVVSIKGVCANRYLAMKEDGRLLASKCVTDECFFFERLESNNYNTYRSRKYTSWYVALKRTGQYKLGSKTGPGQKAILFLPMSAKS

Compound | composite z-score [1] | composite z-score [2] | composite z-score [3] | composite z-score [4] | composite z-score [5] | composite z-score [6] | z-score [7] | composite z-score (Lefty1) | composite z-score [8] | z-score [9]
COc1cccc([C@H]2Oc3ccc(OC)cc3C(=NOC(C)CN3CCCc4nc(C)c(C)cc43)[C@@H]2O)c1 (stereo not given in full) | 2.41 | 0.857 | 0.394 | -0.712 | 0.073 | 0.125 | 0.128 | 0.809 | -0.299 | 0.149 (inactive)
C=CC[C@@H]1C=C[C@H](ON=Cc2ccc(C(=O)N3[C@H](c4ccc(C)cc4)[C@@H](C)CC[C@H]3C(=O)OC)cc2)[C@@H](CO)O1 | -0.672 | 0.973 | 0.181 | 0.302 | 0.333 | 0.646 | -0.154 | 0.387 | 0.0608 | 1.27 (inactive)
O=C1O[C@@H](c2ccccc2)[C@@H](c2ccccc2)N2[C@@H](c3ccc(OCCO)cc3)[C@]3(C(=O)Nc4ccccc43)[C@@H](C(=O)N3CCN(c4ncccn4)CC3)[C@H]12 | 1.08 | 1.18 | 0.687 | 0.489 | 1.28 | 1.17 | -0.473 | 1.19 | 0.929 | -1.4 (inactive)
C[C@H]1Cc2c(-c3ccccc3)nc3c(c2CO1)CN(CCOc1ccccc1)CC3 | 1.08 | 0.576 | 0.269 | 0.728 | 1.09 | 1.08 | 3.24 | 1.11 | 0.253 | -1.41 (inactive)
C[C@H](c1ccccc1)N1C(=O)[C@H]2[C@H]3[C@H](O)[C@H](O)CC(=O)[C@@H]3CC[C@H]2C1=O | 0.62 | -0.0909 | 0.0546 | 0.436 | 0.469 | 0.51 | 0.47 | 0.515 | 0.286 | 0.569 (inactive)
CCOC(=O)NN=C1C[C@@H](O)[C@@H](O)[C@@H]2[C@@H]3C(=O)N(C(C)(C)C)C(=O)[C@@H]3CC[C@@H]12 | -0.889 | -0.461 | 0.291 | -0.417 | -0.686 | 0.638 | 0.0179 | -0.519 | -1.19 | 0.413 (inactive)
O=C1NC(=O)C2C1C=CC(C(O)Cc1ccccc1)N2Nc1ccccn1 (stereo not given) | 0.596 | 0.45 | 0.116 | 0.353 | 0.194 | 0.512 | 1.78 | -0.174 | 0.639 | -0.523 (inactive)
CO[C@@H]1COC(=O)CCC[C@@H](C)[C@H](OC)COC(=O)CCC[C@H]1C | 0.463 | 0.077 | -0.217 | -0.0557 | 0.513 | 0.685 | -0.598 | 0.958 | -0.261 | 1.17 (inactive)
CC(C)N1CC=CC23O[C@@H]4C=CCCOC(=O)C4[C@H]2C(=O)N(CCCCCCO)[C@@H]3C1=O (stereo not given in full) | -0.112 | -0.807 | -0.268 | -1.2 | -0.851 | -1.6 | 0.526 | -0.187 | -1.32 | -0.127 (inactive)
CO[C@@H]1COC(=O)CCC[C@@H](C)[C@H](OC)COC(=O)[C@H](Cc2ccccc2)NC(=O)CC=C[C@H]1C | 0.393 | -2.53 | -0.268 | -0.876 | 1.29 | 0.273 | -0.972 | 0.978 | -0.271 | -0.418 (inactive)
CCCNC(=O)OC[C@H]1O[C@H](CCON=C2[C@H]3CCn4c(=O)n(-c5ccccc5)c(=O)n4[C@H]3[C@H](O)[C@@H]3O[C@H]23)C=C[C@@H]1Oc1ccc(OC)cc1 | -0.429 | 0.281 | 0.172 | 0.297 | 0.146 | 0.409 | -0.0269 | 0.502 | 0.201 | 0.0766 (inactive)
O=C1C[C@@H](O)[C@@H](O)[C@@H]2[C@@H]3C(=O)N(c4ccc(F)cc4F)C(=O)[C@@H]3CC[C@@H]12 | 0.408 | 0.709 | -0.246 | -0.518 | 0.312 | 0.294 | 0.245 | 0.379 | 0.044 | -0.9 (inactive)
COc1ccc(-c2nc3c(c4c2C[C@H](C)OC4)CN(CCC(C)C)CC3)cc1 | 0.998 | 1.14 | 0.233 | 0.809 | 0.653 | 0.491 | 2.72 | 0.67 | 0.642 | -0.793 (inactive)
O=C1C[C@@H](O)[C@@H](O)[C@@H]2[C@@H]3C(=O)N(c4cccc(Oc5ccccc5)c4)C(=O)[C@@H]3CC[C@@H]12 | 0.161 | 0.783 | 0.35 | 0.725 | 0.91 | 0.679 | 0.844 | 0.661 | 0.428 | -0.44 (inactive)
COC(=O)[C@H](C)NC(=O)CCC1CC(OC(=O)NCCc2ccc(F)cc2)CC2(CCCC(COC(=O)NCCc3ccc(Cl)cc3)O2)O1 (stereo not given in full) | 0.225 | 0.966 | 0.167 | 0.873 | 0.646 | 1.05 | 0.994 | 1.25 | 0.766 | 0.0182 (inactive)
COc1ccc(O[C@@H]2[C@H](O)CO[C@H]2C=CC#Cc2ccccc2)cc1 | 1.1 | -0.253 | -0.267 | 0.73 | 0.356 | 0.341 | -0.0963 | 0.407 | 0.535 | -0.391 (inactive)

Compound | composite z-score [1] | composite z-score [2] | composite z-score [3] | composite z-score [4] | composite z-score [5] | composite z-score [6] | z-score [7] | composite z-score (Lefty1) | composite z-score [8] | z-score [9]
CCOC(=O)CCN1C(=O)[C@H]2[C@H]3[C@H](O)[C@H](O)CC(=NOC[C@@H](O)COCc4ccco4)[C@H]3CC[C@H]2C1=O | 0.659 | 0.785 | 0.857 | 0.894 | 0.938 | 0.229 | -1.06 | 0.863 | 0.288 | 0.586 (inactive)
CC(C)(C)OC(=O)CC[C@]1(C(N)=O)COC(c2ccc(OCCCO)cc2)=N1 | 1.3 | 0.804 | -0.0765 | 0.29 | 1.1 | 1.13 | -0.437 | -1.08 | 0.43 | -0.0436 (inactive)
COC(=O)[C@@H]1N=C(c2ccc(OCCCO)cc2)O[C@@H]1c1ccccc1N=[N+]=[N-] | 1.99 | 1.21 | 0.942 | 0.077 | 0.499 | -0.253 | 0.484 | -0.394 | 1.04 | -17.9 (active)
O=C1C[C@]2(c3ccc([N+](=O)[O-])cc3)C(=O)N(CCN3CCOCC3)c3cc(CO)ccc3[C@H]2N1CC12CC3CC(CC(C3)C1)C2 | -0.585 | 0.275 | 0.0816 | -0.724 | -0.377 | -1.54 | -0.869 | -0.424 | 0.551 | 0.959 (inactive)
CCCC[C@@H]1C[C@H]1[C@@H](NS(=O)(=O)c1cccc2cccnc12)c1ccc(-c2ccccc2)cc1 | 0.983 | 1.08 | 0.479 | -0.809 | 0.0634 | -1.06 | 0.164 | -0.805 | 0.366 | 0.633 (inactive)
COC(=O)[C@H](C)NC(=O)CCC1CC(OC(=O)NCCc2ccc(F)cc2)CC2(CCCC(COC(=O)NCC(c3ccccc3)c3ccccc3)O2)O1 (stereo not given in full) | 0.862 | 1.18 | 0.548 | 0.834 | 0.342 | 0.0725 | 0.549 | 0.483 | 0.958 | 0.467 (inactive)
C#C[C@@H](CC)O[Si](C#Cc1ccc(Oc2ccccc2)cc1)(C(C)C)C(C)C | 0.491 | 0.649 | -0.0378 | 0.15 | 0.395 | 0.307 | -1.81 | 0.63 | 0.299 | 0.0007 (inactive)
CCOC(=O)NN=C1C[C@@H](O)[C@@H](O)[C@@H]2[C@@H]3C(=O)N(CC)C(=O)[C@@H]3CC[C@@H]12 | 0.249 | 0.707 | 0.25 | 0.356 | 0.314 | -0.0549 | 0.0102 | 0.476 | -0.203 | 0.439 (inactive)
COC(=O)c1c(CC[C@@H](CO)NC(=O)N[C@H](Cc2ccccc2)Cn2cc(-c3ccccc3N)nn2)oc(C(C)=O)c1C(=O)OC | 1.35 | 1.17 | -0.422 | 0.323 | 0.629 | 0.237 | 0.34 | 0.348 | 1.14 | -0.197 (inactive)
COc1ccccc1CN1C(=O)c2ccccc2[C@@H](C(=O)NCC(F)(F)F)[C@@H]1c1ccc(CO)cc1 | 0.218 | 0.993 | 0.391 | 0.532 | 1.06 | 1.05 | 1.13 | 1.13 | 0.185 | 0.806 (inactive)
CC=CC1=C(CO)[C@H](O)[C@H]2O[C@H]2[C@H]1O | 0.189 | 0.277 | -0.0741 | -0.0409 | 0.589 | 1.06 | -0.565 | 0.871 | -0.191 | -0.115 (inactive)
CCOC(=O)[C@H](Cc1ccccc1)NC(=O)CCC1CC(OC(=O)NCc2ccc3c(c2)OCO3)CC2(CCCC(COC(=O)NCc3ccccc3)O2)O1 (stereo not given in full) | 1 | 1.12 | -0.108 | 0.347 | 0.725 | 0.69 | 1.64 | 0.688 | 0.335 | 0.66 (inactive)
COCCOC(=O)N1C(=O)[C@@]2(c3cc(C#CCNC(N)=O)ccc31)[C@H](c1ccc(O)cc1)N1[C@H](c3ccccc3)[C@H](c3ccccc3)OC(=O)[C@H]1[C@@H]2C(=O)N1CCCCCCC1 | 0.127 | 0.857 | 0.14 | 0.606 | 1.3 | 1.5 | -1.18 | 1.05 | 0.566 | 0.629 (inactive)
[N-]=[N+]=NCc1ccccc1[C@@H]1OC(c2ccc(OCCCO)cc2)=N[C@]1(Cc1ccccc1)C(=O)N1CCOCC1 | 2.32 | 1.11 | 0.373 | 0.998 | 1.15 | 0.593 | 1.23 | 0.115 | 1.26 | -0.633 (inactive)
C[C@@H]1CCC2C(=O)N(Cc3ccccc3)C[C@@H](O)CN2[C@H]1c1ccc(Br)cc1 (stereo not given in full) | 0.737 | 0.0101 | -0.24 | 0.909 | 0.49 | 0.425 | 1.89 | 0.399 | 0.623 | -1.86 (inactive)
